Screens: PubChem, Broad Institute
esBAF inh: Bmi1 luciferase reporter increase in mESCs, primary screen, esBAF inhibitor project, mouse ES cells, Bmi1 luciferase knock-in, single point; 24 h; 100% = twice the neutral-well signal; reporter increase, % at 12.5 µM; 2% of 350,000 active; AID 602393, 2012; in the data active = activation above about 40%; inconclusive = no clear call, values can overlap the other calls;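 also: 0% = median of the plate's neutral control wells and 100% = double that signal; a rise in the Bmi1 reporter signal indicates esBAF inhibition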
Wnt act: Wnt/beta-catenin pathway activators, primary screen, cell-based, plate reader, single point; Wnt/beta-catenin reporter cell assay, activator; activation, % at 9.35 µM; 1.2% of 300,000 active; AID 743398, 2014; in the data active = activation above about 30%, passing the limit was not always enough; inconclusive = no clear call, values can overlap the other calls;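 also: 0% = neutral control wells and 100% = positive control wells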
HSF1 inh: HSF1 inhibitors in luciferase reporter cells, primary screen, cell-based, NIH3T3, luminescence | activity change, negative = inhibition, % at 7.5 µM (by protocol) | 0.77% of 300,000 active | AID 2098, 2009 | NIH3T3-HGL HSE-luciferase, MG132-induced, luminescence 8 h; hits give low values;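 active = more than half of replicate wells show activity change below -50%, luminescence cut by over half; inconclusive = some wells, but at most half, below -50%; inactive = no replicate well below -50%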;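 also: luciferase reports HSF-1 transcriptional activity via heat shock element; 0% = median of DMSO wells and -100% = zero luminescence signal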
MITF act: activators of MITF-driven TRPM1 promoter reporter, primary screen, cell-based, SK-MEL-5, luciferase, single point | SK-MEL-5 TRPM1-promoter luciferase, 24 h; % of positive control, neutral wells = 0 | activation, % at 12.5 µM | 0.75% of 300,000 active;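 active = mean activation of at least 80% with every replicate also reaching 80%; inconclusive = mean reaches 80% but some replicate falls short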;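 also: 0% = neutral control wells and 100% = parthenolide positive control wells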
HSF-1 act: HSF-1 activators, primary screen, NIH3T3-HGL cells, MG132 stress, luminescence, single point | NIH3T3-HGL HSF-1 luciferase reporter, 8 h; 100% = twice DMSO control signal | activation, % at 9 µM | 1.7% of 300,000 active;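 active = mean replicate activation of at least 50% with a set share of replicates each reaching 50%; inconclusive = only one of those two conditions met; inactive = mean below 50% and too few replicates reaching it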;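 also: 0% = median of the neutral control wells and 100% = twice that signal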
Numbers without * were called inactive; ? = inconclusive; / = no result given. Most compounds without a hit are left out; they make up all but 3.8% or so of the library.

SMILES	esBAF inh	Wnt act	HSF1 inh	MITF act	HSF-1 act
COc1ccc(NC(=O)CN(C)S(=O)(=O)c2ccc(Br)s2)cc1	5.6	-0.8	2.8	-5.4	9.1
CCOCCOC(=O)c1ccc(-n2cncn2)nc1	-6.7	0.5	-85.9*	-5.1	-89.1
COc1ccc2cc(C3=CC(=O)CC(C)(C)C3=O)ccc2c1	123.9*	0.5	/	/	/
CCOc1cccc(/C=C/c2ccc3cccc(O)c3n2)c1O	86.8*	47.9*	12.1	20.5	3.0
COc1ccc(CNC2CCSc3ccccc32)cc1OC (stereo not drawn)	-4.4	-0.7	26.8	-7.5	62.7*
C/C(=N\Nc1nc(C)cc(-c2ccccc2)n1)c1ccccc1	62.7*	0.3	-5.6	/	-1.1
COc1ccc(C(=O)C(=NNc2ccccc2)c2ccc(OC)cc2)cc1	-36.8	-2.2	/	-32.7	/
CCOc1ccc2cc(/C=C/C(=O)c3ccco3)c(Cl)nc2c1	56.6*	/	14.8	/	32.2
CCCC(=O)Nc1nc2ccc(OC)cc2s1	58.3*	?	19.4	51.0	43.1
CCc1nnc(NS(=O)(=O)c2ccc(NC(=O)c3cc4ccccc4oc3=O)cc2)s1	/	/	-3.1	/	14.0
COCc1cn(CC[C@@H]2CC[C@@H](NC(=O)CCN3CCCCC3)[C@H](CO)O2)nn1	0.7	/	/	/	/
O=C(c1cccnc1)N1C[C@H]2[C@@H](c3ccccc31)[C@@H](CO)N2CC1CCCCC1	-3.7	/	/	/	/
COc1cccc(C(=O)Nc2ccc3c(c2)C(=O)N(C)[C@H]2CC[C@H](CC(=O)NCC(F)(F)F)O[C@@H]2CO3)c1	0.8	/	/	/	/
CCCCN1Cc2cc(C(=O)c3cc(OC)ccc3O)cnc2NC1=O	10.1	-4.7	8.9	6.9	26.0
CCc1ccc(/C(C)=N/NC(=O)c2ccccn2)cc1	4.5	-2.4	-1.0	3.9	-9.0
COc1ccc(NC(=O)N(C)C[C@@H]2OCc3ccccc3-c3ccccc3C(=O)N([C@H](C)CO)C[C@H]2C)cc1	7.4	/	/	/	/
COc1ccc(NC(=O)c2oc3ccccc3c2C)c(OC)c1	24.5	5.9	-0.5	19.5	28.3
COc1ccc(S(=O)(=O)N/N=c2\oc3c(OC)cccc3cc2S(=O)(=O)c2ccc(C)cc2)cc1OC	/	-0.6	59.0	-4.0	85.8*
COc1cccc(NC(=O)C[C@H]2CC[C@H]3[C@H](COc4ccc(NC(=O)C5CCCCC5)cc4C(=O)N3C)O2)c1	5.9	/	/	/	/
CCOc1ccc(C(=O)/C=C/c2cn(CN3CCN(C)CC3)c3ccccc23)cc1	26.2	4.6	/	64.0	/
C[C@H](CO)N1C[C@H](C)[C@H](CN(C)C)Oc2ncc(-c3ccc(C(=O)N(C)C)cc3)cc2C1=O	3.0	/	/	/	/
O=C(Nc1cc(F)ccc1F)N1C[C@@H]2[C@H](c3ccccc31)[C@@H](CO)N2CC1CCCC1	-4.5	/	/	/	/
O=C(CC(c1ccco1)S(=O)(=O)c1ccccc1)c1ccc(F)cc1 (stereo not drawn)	0.9	28.3	121.0	20.2	220.4*
Clc1ccc(CSc2snnc2-c2ccccc2)c(Cl)c1	?	38.0*	31.2	/	29.3
CN1CCN(C(=O)C[C@H]2CC[C@H](NC(=O)c3ccc4c(c3)OCO4)[C@@H](CO)O2)CC1	-2.3	/	/	/	/
SMILES	esBAF inh	Wnt act	HSF1 inh	MITF act	HSF-1 act
COc1ccc(-c2ccc3nccn3c2)cc1	44.9*	-0.7	/	/	/
CCCCOc1ccc(-c2nnn(CCC(=O)N3CCOCC3)n2)cc1	62.7*	11.4	13.1	59.8	32.4
C[C@@H]1CN([C@H](C)CO)C(=O)c2c(c3ccccc3n2C)-c2ccccc2CO[C@H]1CN(C)C(=O)CCN(C)C	6.2	/	/	/	/
CN1CCCC1CCNc1ccc2oc3ccccc3c(=O)c2c1 (stereo not drawn)	/	2.8	-26.7	/	-39.6
C[C@H](CO)N1C[C@H](C)[C@H](CN(C)S(=O)(=O)c2ccccc2F)Oc2cc(C#Cc3cccc(F)c3)ccc2S1(=O)=O	6.3	/	/	/	/
O=C(CSc1nc2c(c(=O)n1-c1ccc(Cl)cc1)SCC2)NCC1CCCO1 (stereo not drawn)	-1.0	-0.2	-1.2	-7.8	-7.9
Cc1onc(-c2ccccc2)c1C(=O)N/N=C/c1cccc(O)c1	/	/	29.6	-3.7	66.5*
Oc1ccc2ccccc2c1CN1CCOCC1	-2.6	1.1	70.6	-5.9	82.8*
C[C@H](CO)N1C[C@H](C)[C@H](CN(C)Cc2ccncc2)Oc2c(NC(=O)NC3CCCCC3)cccc2C1=O	-2.0	/	/	/	/
CCCN(CCC)CCCNC(=O)CS(=O)Cc1nc(-c2ccc(OC)c(OC)c2)oc1C (stereo not drawn)	3.5	/	22.6	11.6	54.6*
CCc1ccc(Oc2cc(C)nc(N)n2)cc1	60.6*	/	17.6	53.3	28.8
Cc1ccnc(NC(=O)c2sc3cc(Cl)ccc3c2Cl)c1	/	29.9	6.0	28.7	54.3*
CCOC(=O)c1c(CN2CCC(C)CC2)n(C)c2cc(Br)c(OC)cc12	/	40.4*	59.0	9.1	94.0*
N#CC1=C(N)Oc2n[nH]c(-c3ccncc3)c2C1c1ccsc1 (stereo not drawn)	3.1	/	4.0	-0.3	-1.5
O=C(Nc1nc2ccc(Cl)cc2s1)C1CC1	/	60.2*	28.4	/	40.0
Cc1ccnc(N2CCCC(C(=O)NCc3cccs3)C2)n1 (stereo not drawn)	-0.4	-6.2	-65.7*	-2.4	-72.3
CC(=O)c1c(C)[nH]c(C(=O)Nc2cccc(C)n2)c1C	-6.4	39.0*	16.8	60.4	?
COc1ccccc1OCC(=O)Nc1nnc(C2CCCC2)s1	3.9	3.7	5.3	12.2	2.6
CCN1[C@@H]2c3ccc(-c4ccccc4F)c(=O)n3C[C@H]1[C@H](CO)[C@H]2C(=O)N1CCOCC1	-0.8	/	/	/	/
O=C(/C=C/Nc1ccccc1Br)c1ccccn1	/	/	-60.6*	-76.2	-66.2
O=C(CC1CCCC1)Nc1ccc2c(c1)CCC2	84.4*	3.8	21.2	42.9	25.4
Cc1noc(C)c1S(=O)(=O)Nc1ccc2c(c1)CC(=O)N([C@H](C)CO)C[C@H](C)[C@@H](CN(C)Cc1ccccc1)O2	0.4	/	/	/	/
COC(=O)c1sc(-c2ccc(Cl)cc2)cc1NC(=O)COCC(=O)O	/	-1.8	-1.0	-9.2	0.1
CCOc1cc(C2NN=C(c3ccc(C)cc3)S2)ccc1O (stereo not drawn)	/	63.4*	/	68.2	/
Cc1ccc(NC(=O)c2cccc(Cl)c2)nc1	28.1	/	11.5	32.8	25.9
C[C@H]1CN([C@@H](C)CO)C(=O)c2cc(NC(=O)C3CCCCC3)ccc2O[C@@H]1CN(C)CC1CC1	-4.1	/	/	/	/
O=[N+]([O-])c1cc(Cl)ccc1N1CCCCC1	/	-0.4	-0.8	10.4	20.9
C[C@H]1CN([C@@H](C)CO)C(=O)Cc2cc(NS(C)(=O)=O)ccc2O[C@H]1CN(C)CC1CCCCC1	-0.9	/	/	/	/
O=c1cc(-c2ccccc2)oc2ccccc12	56.0*	2.1	/	45.8	/
